Source: PubChem BioAssay (NCI)
Compounds without any hit were thinned out: in the full panel of roughly 83,000, 20% have a hit.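 Step 1: grow cells in 96-well plates. Step 2: add test compound at a single concentration. Step 3: incubate 48 h. Step 4: record percent growth.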 The source made the active and inactive calls. Rule for the calls: active = growth percent below 10; inactive = the rest.

Key:
Assay in all cases: NCI-60 one-dose screen, 48 h (100 = growth as untreated, 0 = no growth, -100 = all killed)
NCI-H23 lung = settings: 10 µM unless noted
NCI-H226 lung = settings: 10 µM unless noted
NCI-H322M lung = settings: 10 µM unless noted
HOP-62 NSCLC = settings: 10 µM unless noted
HOP-92 NSCLC = settings: 10 µM
NCI-H522 lung = settings: 10 µM
A549/ATCC NSCLC = settings: 10 µM unless noted
786-0 renal = settings: 10 µM unless noted
COLO 205 colon = settings: 10 µM unless noted
DU-145 prostate = settings: 10 µM unless noted
K-562 leukemia = settings: 10 µM unless noted
MALME-3M melanoma = settings: 10 µM unless noted
MDA-MB-231 breast = settings: 10 µM unless noted
RXF 393 renal = settings: 10 µM unless noted
SF-268 CNS = settings: 10 µM unless noted
SF-295 CNS = settings: 10 µM unless noted
SF-539 CNS = settings: 10 µM unless noted
UACC-257 melanoma = settings: 10 µM unless noted
M14 melanoma = settings: 10 µM unless noted
NCI-H460 lung = settings: 10 µM unless noted

Measured: growth

COc1ccc(/C(=C(\c2ccccc2)[N+](=O)[O-])c2ccc(OCCN3CCCC3)cc2)cc1
active: COLO 205 colon 8.89% | MALME-3M melanoma -7.32% | UACC-257 melanoma -26.1% | M14 melanoma -73.4%
inactive: NCI-H23 lung 74.9% | NCI-H226 lung 72.8% | NCI-H322M lung 87.2% | HOP-62 NSCLC 94.1% | HOP-92 NSCLC 59.5% | NCI-H522 lung 83.7% | A549/ATCC NSCLC 78.4% | 786-0 renal 15.2% | DU-145 prostate 89.3% | K-562 leukemia 13.7% | MDA-MB-231 breast 55% | RXF 393 renal 25% | SF-268 CNS 84.4% | SF-295 CNS 31.9% | SF-539 CNS 28.6%

CCN(CCO)CCNc1ccc(C)c2sc3cc(OC)ccc3c(=O)c12
inactive: NCI-H23 lung 79.6% | NCI-H226 lung 73.5% | NCI-H322M lung 76.1% | HOP-62 NSCLC 62% | HOP-92 NSCLC 55.8% | NCI-H522 lung 62.6% | A549/ATCC NSCLC 59.4% | 786-0 renal 66.6% | COLO 205 colon 48.9% | DU-145 prostate 72.2% | K-562 leukemia 20.1% | MALME-3M melanoma 103% | MDA-MB-231 breast 64.2% | RXF 393 renal 71.4% | SF-268 CNS 70.1% | SF-295 CNS 73.7% | SF-539 CNS 77.2% | UACC-257 melanoma 103% | M14 melanoma 79.3%

Cc1ncc(C(=O)Nc2ccc(CN3CCN(C)CC3)c(C(F)(F)F)c2)cc1C#Cc1c(N)ncc2ccccc12
active: NCI-H23 lung -73.1% | NCI-H226 lung -79.1% | NCI-H322M lung -99% | HOP-62 NSCLC -97.2% | HOP-92 NSCLC -37.9% | NCI-H522 lung -85.7% | A549/ATCC NSCLC -96.6% | 786-0 renal -91.8% | DU-145 prostate -87.8% | K-562 leukemia -73.2% | MALME-3M melanoma -84.9% | MDA-MB-231 breast -96.6% | RXF 393 renal -93.9% | SF-268 CNS -54.4% | SF-295 CNS -90.5% | SF-539 CNS -98.5% | UACC-257 melanoma -86% | M14 melanoma -86.1%

Cc1cc(CSc2ccc(Cl)cc2)ccc1N
inactive: NCI-H23 lung 99.2% | NCI-H226 lung 82.9% | NCI-H322M lung 98.2% | HOP-62 NSCLC 110% | HOP-92 NSCLC 85.2% | NCI-H522 lung 81.5% | A549/ATCC NSCLC 60.3% | 786-0 renal 69.8% | COLO 205 colon 107% | DU-145 prostate 88.5% | K-562 leukemia 99.6% | MDA-MB-231 breast 61.9% | RXF 393 renal 105% | SF-268 CNS 70% | SF-295 CNS 101% | SF-539 CNS 62.9% | UACC-257 melanoma 108%

Cc1ccc(S(=O)(=O)Nc2cccc(Cn3c(=O)[nH]c4ccc(Oc5ncccn5)cc4c3=O)c2)cc1
inactive: NCI-H23 lung 85.4% | NCI-H226 lung 86.1% | NCI-H322M lung 79.9% | HOP-62 NSCLC 72.2% | HOP-92 NSCLC 62.9% | NCI-H522 lung 33.6% | A549/ATCC NSCLC 90.7% | 786-0 renal 95.9% | DU-145 prostate 95.6% | K-562 leukemia 26.6% | MALME-3M melanoma 59.8% | MDA-MB-231 breast 77.4% | RXF 393 renal 80.5% | SF-268 CNS 82.3% | SF-295 CNS 74.4% | SF-539 CNS 71.7% | UACC-257 melanoma 73.3%

Oc1ccc2ccccc2c1/C=N\Nc1ccccn1
inactive: COLO 205 colon 91% | K-562 leukemia 16.1% | MDA-MB-231 breast 25.1% | RXF 393 renal 18.3% | SF-268 CNS 16.8% | UACC-257 melanoma 12.9%
active: NCI-H23 lung 0% | NCI-H226 lung 9.04% | NCI-H322M lung -12.6% | HOP-62 NSCLC -8.47% | HOP-92 NSCLC -15.1% | NCI-H522 lung 6.74% | A549/ATCC NSCLC 8.68% | 786-0 renal -29.3% | DU-145 prostate 4.84% | SF-295 CNS -42.7% | SF-539 CNS -4.88% | M14 melanoma -22.5%

CCOC(=O)C1=C(C(F)(F)F)NC(=S)NC1CN1C(=O)c2ccccc2C1=O (configuration not stated)
inactive: NCI-H23 lung 87.5% | NCI-H226 lung 116% | NCI-H322M lung 103% | NCI-H460 lung 106% | HOP-92 NSCLC 82.3% | NCI-H522 lung 111% | A549/ATCC NSCLC 118% | 786-0 renal 99.7% | COLO 205 colon 119% | DU-145 prostate 115% | K-562 leukemia 101% | MALME-3M melanoma 92.9% | MDA-MB-231 breast 90.2% | RXF 393 renal 113% | SF-268 CNS 101% | SF-295 CNS 93% | SF-539 CNS 104% | UACC-257 melanoma 110%

C[C@H]1C[C@@H](n2cnc3c(N)nccc32)[C@H](O)[C@@H]1O
active: RXF 393 renal 7.03%
inactive: NCI-H23 lung 128% | NCI-H226 lung 105% | NCI-H322M lung 110% | NCI-H460 lung 80.8% | HOP-92 NSCLC 83.3% | NCI-H522 lung 151% | A549/ATCC NSCLC 98.6% | 786-0 renal 95.6% | COLO 205 colon 109% | DU-145 prostate 84% | K-562 leukemia 69.6% | MALME-3M melanoma 110% | MDA-MB-231 breast 89.9% | SF-268 CNS 97.9% | SF-295 CNS 96.5% | SF-539 CNS 67.9% | UACC-257 melanoma 89.3%

O=C1C(=O)c2ccccc2C(O)=C1CCCc1ccc(C2CCCC2)cc1
inactive: NCI-H23 lung 36.5% | NCI-H226 lung 36.8% | NCI-H322M lung 37.9% | HOP-92 NSCLC 78.2% | NCI-H522 lung 39.2% | A549/ATCC NSCLC 37.9% | 786-0 renal 43.8% | COLO 205 colon 54.7% | DU-145 prostate 40.5% | K-562 leukemia 19.2% | MALME-3M melanoma 84% | MDA-MB-231 breast 56.5% | RXF 393 renal 57.9% | SF-268 CNS 47.6% | SF-295 CNS 27.3% | SF-539 CNS 22.9% | UACC-257 melanoma 40.7%
active: NCI-H460 lung 9.54%
